In PubChem BioAssay AID624301 (The Scripps Research Institute Molecular Screening Center, 2012):
Activity calls are given as the source filed them.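 The calls were made as follows: active = relative activity ratio in the reporter plus Dax-1 wells above 5 or under 0.1 at any tested dose; inactive = ratio stays between 0.1 and 5 at every dose.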

Target: DAX1 (UniProt P51843)
Assay: DAX1 repression relief on CAT reporter, dose response, DAX1 inhibitor project, cell-based, CAT activity, absorbance, powder samples (AID 624301)
Settings: HEK293 Gal4-DAX1 CAT reporter, ELISA absorbance; CAT reporter with DAX1, at 100 µM (top of the series)

Sequence of DAX1 (P51843 whole entry, looked up): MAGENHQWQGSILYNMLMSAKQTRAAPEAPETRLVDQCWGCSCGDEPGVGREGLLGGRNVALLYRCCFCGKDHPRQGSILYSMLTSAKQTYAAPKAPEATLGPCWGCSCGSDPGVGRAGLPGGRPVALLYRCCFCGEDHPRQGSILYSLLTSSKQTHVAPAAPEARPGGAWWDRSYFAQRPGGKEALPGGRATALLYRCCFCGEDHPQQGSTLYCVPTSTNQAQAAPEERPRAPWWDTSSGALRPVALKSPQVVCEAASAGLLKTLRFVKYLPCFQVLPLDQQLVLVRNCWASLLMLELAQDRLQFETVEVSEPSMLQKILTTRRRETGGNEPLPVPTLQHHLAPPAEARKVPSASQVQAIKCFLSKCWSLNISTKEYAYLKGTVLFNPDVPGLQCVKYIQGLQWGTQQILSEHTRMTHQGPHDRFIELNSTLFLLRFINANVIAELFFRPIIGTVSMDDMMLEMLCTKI

Compound	outcome
Cn1c(=O)n(C)c2cc(C(=O)Nc3ccc4c(c3)OCO4)ccc21	inactive
Cn1c(=O)n(C)c2cc(C(=O)Nc3ccc4c(c3)OCCO4)ccc21	inactive
